In PubChem BioAssay one finds inhibition data, which are given here for 24 compounds.

For orientation: inhibition means the drop in the measured response relative to a control, in per cent.

Values without a mark were called inactive. The source made the active and inactive calls.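 How the source made its calls: active means mean inhibition above 46.68%, the untreated control wells mean plus 3 SD; inactive means the rest.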

In the test the target is Nuclear receptor coactivator 1 (Homo sapiens) (UniProt Q15788). The experiment in a line: NCOA1 GAL4-fusion reporter inhibition – cell-based, luminescence, quadruplicate, confirmation (AID 588820).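 Further: 0% = DMSO wells and 100% = gossypol 36 µM treated wells.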 The note with it: HEK293 GAL4-SRC1 luciferase reporter, at 3.6 µM, stronger effect = higher value. (A reporter such as luciferase makes a cellular process visible.)
Chain of Nuclear receptor coactivator 1 (Homo sapiens) (Q15788 whole entry, looked up, the tested form may be a part): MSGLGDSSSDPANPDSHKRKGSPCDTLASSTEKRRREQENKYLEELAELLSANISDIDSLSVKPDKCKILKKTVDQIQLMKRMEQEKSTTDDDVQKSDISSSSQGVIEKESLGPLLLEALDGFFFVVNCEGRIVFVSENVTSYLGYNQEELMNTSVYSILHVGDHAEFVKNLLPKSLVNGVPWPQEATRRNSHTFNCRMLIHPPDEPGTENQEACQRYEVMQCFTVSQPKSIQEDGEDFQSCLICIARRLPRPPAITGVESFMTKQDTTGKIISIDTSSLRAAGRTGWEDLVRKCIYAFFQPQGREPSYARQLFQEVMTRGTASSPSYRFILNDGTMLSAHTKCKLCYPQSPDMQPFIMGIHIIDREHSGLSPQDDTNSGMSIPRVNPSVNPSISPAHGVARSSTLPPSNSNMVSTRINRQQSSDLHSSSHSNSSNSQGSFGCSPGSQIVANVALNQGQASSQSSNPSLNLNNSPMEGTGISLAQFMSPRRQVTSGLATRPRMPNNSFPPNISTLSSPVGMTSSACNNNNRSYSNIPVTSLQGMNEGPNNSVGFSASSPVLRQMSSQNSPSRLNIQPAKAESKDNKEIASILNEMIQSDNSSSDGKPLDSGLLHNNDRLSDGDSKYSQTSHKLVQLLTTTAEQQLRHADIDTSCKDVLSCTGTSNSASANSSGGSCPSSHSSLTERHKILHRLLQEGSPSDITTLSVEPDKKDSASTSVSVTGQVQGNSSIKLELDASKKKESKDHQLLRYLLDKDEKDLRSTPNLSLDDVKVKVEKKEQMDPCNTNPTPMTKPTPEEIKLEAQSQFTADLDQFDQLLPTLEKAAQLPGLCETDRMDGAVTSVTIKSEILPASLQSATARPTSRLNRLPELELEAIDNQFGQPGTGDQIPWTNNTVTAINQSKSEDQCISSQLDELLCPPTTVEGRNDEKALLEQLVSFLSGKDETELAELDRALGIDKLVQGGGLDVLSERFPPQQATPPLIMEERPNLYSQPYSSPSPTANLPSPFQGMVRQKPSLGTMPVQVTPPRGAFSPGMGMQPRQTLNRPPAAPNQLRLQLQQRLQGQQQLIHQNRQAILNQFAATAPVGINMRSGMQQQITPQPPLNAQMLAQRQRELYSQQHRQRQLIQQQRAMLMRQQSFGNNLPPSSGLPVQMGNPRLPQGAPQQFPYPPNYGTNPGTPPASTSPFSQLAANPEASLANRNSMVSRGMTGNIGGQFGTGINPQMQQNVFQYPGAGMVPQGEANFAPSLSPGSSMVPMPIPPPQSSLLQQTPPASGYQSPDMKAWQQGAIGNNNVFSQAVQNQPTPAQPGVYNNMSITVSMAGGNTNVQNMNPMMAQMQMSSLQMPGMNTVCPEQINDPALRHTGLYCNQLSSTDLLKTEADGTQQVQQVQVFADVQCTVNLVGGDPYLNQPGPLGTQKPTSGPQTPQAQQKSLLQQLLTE
As to `O=C(N/N=C(\c1ccccc1)c1ccccn1)c1ccccc1Cl`, the inhibition is 25.9%.
The value for `Nc1nc(=O)n(C2CC(O)C(CO)O2)cc1F` (centres undefined) was 57.2% (active); that for `Nc1ncnc(NCc2ccccc2)c1[N+](=O)[O-]` was 38.1%.
With `COc1ccc(C(C(=O)NC2CCCCC2)N(C(=O)CCl)c2ccc(C)cc2)cc1` (centres undefined), the inhibition is 35.7%.
The value for `O=C(C=P(c1ccccc1)(c1ccccc1)c1ccccc1)c1ccccc1-c1ccccc1C(=O)C=P(c1ccccc1)(c1ccccc1)c1ccccc1` was 24.4%; that for `O=C(CCSc1nc2ccccc2s1)N/N=C/c1c(O)ccc2ccccc12` was 36%.
`CC(C)Cn1c(N)c(C(=O)CSc2ccc3c(c2)OCCO3)c(=O)n(C)c1=O`: the inhibition is 46%.
The value for `COc1ccc(-n2cc(-c3ccccc3)[n+]3c2CCCCC3)cc1` was 16.8%; that for `COc1cccc2c1C(=N)c1c(O)c3c(c(O)c1C2=O)CC(O)(C(C)=O)CC3OC1CC(N)C(O)C(C)O1` (centres undefined) was 26.9%.
The value for `Cn1c(C(=O)O)c(CC(=O)Nc2ccc3c(c2)OCCO3)c2ccccc21` was -17.2%; that for `Cc1cc(C)c2nc3nc(C)c(C)cc3c(N)c2c1` was 5.02%; that for `CCOc1cc(/C=C2\CN(C)C/C(=C\c3ccc(O)c(OCC)c3)C2=O)ccc1O` was -18.5%.
`CC1(C)CCSC(/C=C/c2ccccc2)=N1`: the inhibition was 46.1%.
Next, `Cc1cc(=O)[nH]c(Nc2cccc(Br)c2)n1`: 34.2%; `CC(=O)NS(=O)(=O)c1ccc(NC(=O)/C=C/c2cn(-c3ccccc3)nc2-c2ccccc2)cc1`: 1.36%; `Cn1c(CC(=O)Nc2ccc(Cl)c(Cl)c2)nnc1SCC(=O)N1CCN(c2ccccc2)CC1`: 9.04%.
Next, `O=C(N/N=C/c1ccccc1O)/C(=C/c1ccccc1)CCO`: 20%.
The value for `COc1ccc(-c2c[n+]3c(n2-c2ccccc2)SCC3)cc1` was 11.1%; that for `Oc1ccc(-c2n[nH]c(=S)n2-c2ccc3c(c2)OCCO3)c(O)c1` was 20.9%.
As to `COCC(C)n1c(C)cc(C(=O)COC(=O)c2cc(=O)[nH]c3ccccc23)c1C` (centres undefined), the inhibition was -34.1%.
Regarding `NC(=O)N=Nc1c2[nH]c3ccccc3nc-2c2ccccc12`, the inhibition is -11.8%.
Next, `O=C(/C=C/c1ccc(OCCCF)cc1)Nc1ccnc(-c2cccnc2)n1`: -25.6%; `O=C(c1ccncc1)N(Cc1cc2ccccc2[nH]c1=O)C1CCCCC1`: 42.2%.
As for `O=C1C(F)=CC(COC(c2ccccc2)(c2ccccc2)c2ccccc2)OC1n1cc(F)c(=O)[nH]c1=O` (centres undefined), the inhibition was -11.1%.
